Shown are actives, neighbours in structure and some others; about 2.4% of the full set was active somewhere.
D2 PAM-1 – positive allosteric modulators of human D2 dopamine receptor; DiscoveRx D2 beta-arrestin cells, luminescence, 90 min; 100% = 57 uM dopamine signal; P14416; potentiation, % (concentration not given with the values); hit rate 0.23% among 360,000; in the data active means potentiation above about 50%
Target sequence (P14416 whole entry, looked up): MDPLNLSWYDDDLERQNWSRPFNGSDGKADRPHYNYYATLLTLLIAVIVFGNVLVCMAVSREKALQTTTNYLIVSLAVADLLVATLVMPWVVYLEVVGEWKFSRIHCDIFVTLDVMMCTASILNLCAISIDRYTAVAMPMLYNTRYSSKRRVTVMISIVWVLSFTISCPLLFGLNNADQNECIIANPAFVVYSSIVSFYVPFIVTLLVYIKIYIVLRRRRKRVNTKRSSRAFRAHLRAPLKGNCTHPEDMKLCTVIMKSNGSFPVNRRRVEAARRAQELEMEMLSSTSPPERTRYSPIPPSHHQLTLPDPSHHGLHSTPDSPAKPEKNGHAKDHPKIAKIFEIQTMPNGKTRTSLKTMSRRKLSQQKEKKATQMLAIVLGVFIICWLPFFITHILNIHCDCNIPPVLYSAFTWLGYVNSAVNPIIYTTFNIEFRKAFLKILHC
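PathHunter D2 cells, attached overnight at 37 deg C, received compound in DMSO plus dopamine at EC20 (50 nM final) for 90 min at 37 deg C. Beta-arrestin recruitment was read as luminescence after 1 h with detection reagent at ambient temperature.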
D2 ag-1 – human D2 receptor agonism in beta-arrestin assay; DiscoveRx PathHunter D2 beta-arrestin, luminescence, 90 min; 100% = 57 uM dopamine signal; hit rate 0.084% among 360,000; activation, % (concentration not given with the values); in the data active means activation above about 40%
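Agonist mode: compounds alone added to overnight-plated D2 PathHunter cells for 90 min at 37 C, with 57 uM final dopamine (EC100) defining full response. Beta-arrestin recruitment detected by chemiluminescent reagent, read after 1 h at ambient temperature.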
D2 PAM-2 – positively modulates the human D2 dopamine receptor allosterically. P14416. HEK293 T-REx D2, calcium flux, EC20 dopamine potentiation. potentiation, % at 10 µM. hit rate 0.34% among 340,000;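 active means potentiation over 3 SD above the plate norm, cut at about 30% in these data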; further: 0% is about no effect
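Cells plated with tetracycline inducer and held overnight at 30 C; calcium dye loaded 30–90 min at room temperature; baseline taken, compound added and read 180 s; EC20 dopamine then added and read 180 s.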
D2 antagonist – antagonizes the human D2 dopamine receptor | hit rate 2% among 340,000 | inhibition, % at 10 µM | P14416 | HEK293 TREx D2 cells, calcium flux, dopamine EC80 | AID 485344; in the data active means inhibition above about 30%; inactive means below that, where a call was filed; further: 0% is about no effect
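Tetracycline-induced HEK293 TREx cells expressing D2 receptor forced-coupled to calcium signalling, loaded with no-wash calcium dye. Compounds added and calcium flux read 180 s, then dopamine added at EC80 and read a further 180 s.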
D2 ag-2 – D2 dopamine receptor (human) agonism; HEK293 T-REx D2 cells, calcium flux agonist mode; activation, % at 2 µM; hit rate 0.53% among 340,000; AID 485358;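 active means activation over 3 SD above normal in the single-dose calcium agonist read, cut at about 30% in these data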; further: 0% is about no effect
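Calcium-flux readout, 1 cycle/sec over 180 s following compound pin transfer, in inducible HEK293 Trex D2 cells (force-coupled); dopamine controls included. Positive calcium responses during this window marked compounds as potential agonists.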
D3 arrestin ag – D3 receptor agonism confirmed, beta-arrestin readout. Potency, µM (highest dose often 76.9 µM), inactives show at the top dose activation, hits mostly activators. AID 720506. hit rate 4% among 2,300. shares compounds with D2 ag-2. DiscoveRx D3 beta-arrestin cells, luminescence, 90 min;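 further: potency means the concentration at half of the fitted maximal effect; 100% = dopamine control response; nearly all actives have a fitted effect of over 70% in size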
D2 ag-3 – activates human D2 dopamine receptor in D3 counterscreen; DiscoveRx PathHunter D2 beta-arrestin, luminescence, 90 min; response scale: percent relative to full dopamine signal; hit rate 5.9% among 2,300; Potency, µM (series often up to 76.9 µM), inactives show at the top dose activation, actives largely listed as activators; shares compounds with D2 ag-2; further: potency means the concentration at half of the fitted maximal effect; % of control where 0% means no effect; nearly all actives have a fitted effect of over 70% in size
An asterisk follows results filed as active; ! = a repeat was not active. Unless noted, the call rests on the fitted dose curve; in most records, active means well fitted activation curve with a large enough effect; inconclusive means small, poorly fitted or top-dose-only effect; inactive means flat fitted curve, though single readings scatter.

How did O=C(CC1SC(N2CCCC2)=NC1=O)Nc1ccc(C(=O)NCCOc2ccccc2F)cc1 (stereo not given) do in these assays?
D2 PAM-1: -14; D2 ag-1: 2; D2 PAM-2: -24; D2 antagonist: 52*; D2 ag-2: 66*; D3 arrestin ag: inconclusive; D2 ag-3: 9%

What do the screens show for `CN1CCc2c(sc(/N=C/c3cc(Cl)ccc3O)c2C#N)C1`?
D2 PAM-1: 26; D2 ag-1: 52*; D2 PAM-2: -36; D2 antagonist: 83*; D2 ag-2: 88*; D3 arrestin ag: -11%; D2 ag-3: 10%

What do the screens show for `CC(=O)N(Cc1cccnc1)Cc1cc2ccccc2[nH]c1=O`?
D2 PAM-1: -9; D2 ag-1: -1; D2 PAM-2: -8; D2 antagonist: -9; D2 ag-2: 0

What do the screens show for `Cc1ccc2c(=O)c(C(=O)c3ccc(Cl)cc3)cn(CC(=O)Nc3ccc4c(c3)OCCO4)c2n1`?
D2 PAM-2: -6; D2 ag-2: 1

Results for CCOC(=O)C(Cc1ccccc1)NC(=O)CCc1nnc2ccc(N3CCCC3)nn12 (stereo not given) ?
D2 PAM-1: 2; D2 ag-1: 0; D2 PAM-2: -4; D2 antagonist: -17; D2 ag-2: 1

How did CCOc1ccc(CCNC(=O)c2ccc3nc(N4CCOCC4)sc3c2)cc1OCC do in these assays?
D2 PAM-1: -4; D2 ag-1: 0; D2 PAM-2: 7; D2 antagonist: 8; D2 ag-2: 0; D3 arrestin ag: 14%; D2 ag-3: 1%

What do the screens show for `COc1ccc(NC(=O)CSc2oc(-c3ccc(C)cc3)nc2S(=O)(=O)c2ccc(C)cc2)c(OC)c1`?
D2 ag-2: 0

How did C=CCNCc1cccn1-c1ccccc1 do in these assays?
D2 PAM-1: -9; D2 ag-1: 2; D2 PAM-2: -5; D2 antagonist: -8; D2 ag-2: 3; D3 arrestin ag: -9%; D2 ag-3: 0%

What do the screens show for `COc1ccc(NC(=O)CCCOc2cc(=O)n(C)c3ccccc23)c(OC)c1`?
D2 ag-2: 0

Results for CCc1ccc(NC(=O)CSC2=Nc3ccccc3C3=NC(CC(=O)NCc4ccccc4)C(=O)N23)cc1 (stereo not given) ?
D2 PAM-2: 7; D2 ag-2: -1

How did O=C(c1cc(-c2cccs2)nn1-c1ccccc1)N1CCN(S(=O)(=O)c2ccccc2)CC1 do in these assays?
D2 PAM-1: -35; D2 ag-1: -4; D2 PAM-2: 3; D2 antagonist: -25; D2 ag-2: 0

How did CCOC(=O)c1cc(C(C)(C)C)nc(SC)c1C#N do in these assays?
D2 PAM-1: -16; D2 ag-1: -6; D2 PAM-2: 7; D2 antagonist: -17; D2 ag-2: -1

Results for N#Cc1c(N)n(-c2cccc(Cl)c2)c2nc3ccccc3nc12 ?
D2 PAM-2: 1; D2 ag-2: -1

How did O=C(NCCNS(=O)(=O)c1ccccc1)c1ccc([N+](=O)[O-])cc1 do in these assays?
D2 PAM-1: 1; D2 ag-1: -1; D2 PAM-2: -22; D2 antagonist: 28; D2 ag-2: 58*; D3 arrestin ag: 0%; D2 ag-3: 3%

What do the screens show for `CC1(C)Cc2cccc(OCC(O)CN3CCN(c4ccccn4)CC3)c2O1` (stereo not given)?
D2 PAM-1: -4; D2 ag-1: inconclusive; D2 PAM-2: -25; D2 antagonist: 60*; D2 ag-2: 72*; D3 arrestin ag: inconclusive; D2 ag-3: inconclusive

What do the screens show for `CCOC(=O)c1ccc(-n2cccc2/C=C2\NC(=O)NC2=O)cc1`?
D2 PAM-2: -14; D2 antagonist: 7; D2 ag-2: -1; D3 arrestin ag: 2%; D2 ag-3: 2%
